The nature of assay [1]: qHTS for Inhibitors of the Functional Ribonucleoprotein Complex (vRNP) of Lassa (LASV) Arenavirus: LASV Primary Screen - GLuc reporter signal (AID 1347082; calls by dose curve; tested in HEK293 reporter line; further: nearly all actives have a fitted effect of over 60% in size; on activity change, negative = inhibition: series mostly up to about 57 µM). A general note: Quantitative high-throughput screening tests each substance at several concentrations.
Assay [2] is described as follows: qHTS for Inhibitors of the Functional Ribonucleoprotein Complex (vRNP) of Lassa (LASV) Arenavirus: Viability assay - alamar blue signal for LASV Primary Screen (AID 1347083; calls by dose curve; tested in HEK293 reporter line; further: nearly all actives have a fitted effect of over 80% in size; on activity change, negative = reduced viability: series mostly up to about 57 µM).
The nature of assay [3]: qHTS for Inhibitors of the Functional Ribonucleoprotein Complex (vRNP) of Lymphocytic Choriomeningitis Arenaviruses (LCMV): Viability assay - alamar blue signal for LCMV Primary Screen (AID 1347085; calls by dose curve; tested in HEK293 reporter line; further: nearly all actives have a fitted effect of over 80% in size; on activity change, negative = lower viability: series mostly up to about 57 µM).
Assay [4] addresses Nucleoprotein (Lymphocytic choriomeningitis virus (strain Armstrong)) (UniProt P09992). As to the kind of experiment: qHTS for Inhibitors of the Functional Ribonucleoprotein Complex (vRNP) of Lymphocytic Choriomeningitis Arenaviruses (LCMV): LCMV Primary Screen - GLuc reporter signal (AID 1347086). Further: nearly all actives have a fitted effect of over 70% in size. On activity change, negative = inhibition: series mostly up to about 57 µM.

Records with an inconclusive call do not appear. A number with no mark means an inactive call. Calls of active or inactive are those of the source. Unless noted, the call rests on the fitted dose curve.
On the % scale 0 is the no-effect control and ±100 the full control effect; potency means the concentration at half of the fitted maximal effect.

Sequence of Nucleoprotein (Lymphocytic choriomeningitis virus (strain Armstrong)) (P09992 whole entry, looked up): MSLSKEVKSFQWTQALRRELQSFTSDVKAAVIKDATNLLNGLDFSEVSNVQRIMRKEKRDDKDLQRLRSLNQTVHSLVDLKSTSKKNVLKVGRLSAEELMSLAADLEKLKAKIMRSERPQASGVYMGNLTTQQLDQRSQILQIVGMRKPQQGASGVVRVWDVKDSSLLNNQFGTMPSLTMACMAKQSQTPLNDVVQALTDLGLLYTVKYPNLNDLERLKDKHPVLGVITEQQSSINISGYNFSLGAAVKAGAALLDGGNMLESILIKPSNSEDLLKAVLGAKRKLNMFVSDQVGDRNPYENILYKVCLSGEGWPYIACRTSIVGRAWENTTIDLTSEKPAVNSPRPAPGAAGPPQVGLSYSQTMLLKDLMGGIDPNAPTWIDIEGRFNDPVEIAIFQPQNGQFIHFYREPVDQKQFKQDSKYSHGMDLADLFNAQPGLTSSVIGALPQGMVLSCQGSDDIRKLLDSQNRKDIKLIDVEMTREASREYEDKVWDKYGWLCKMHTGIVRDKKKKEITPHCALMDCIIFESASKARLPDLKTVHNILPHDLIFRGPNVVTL

As to `COc1cc(-c2ccccc2)nc2ccccc12`, the Potency entry in assay [1], in assay [2], in assay [3] and in assay [4] was “inactive” in each case.

As to `CC(C)=CCC/C(C)=C/C(=O)O`, the Potency result in assay [1], in assay [2], in assay [3] and in assay [4] was “inactive” throughout.

Consider `Cc1cnc(C)c(C)n1`, for which the Potency result in assay [1], in assay [2], in assay [3] and in assay [4] was “inactive” throughout.

`O=C(Nc1nnc(-c2ccco2)o1)c1cc(-c2ccccc2)nc2ccccc12`: the Potency result in assay [1], in assay [2], in assay [3] and in assay [4] was “inactive” in each case.

As for `CC(=O)Nc1nc(C)c(-c2ccc(Cl)c(S(=O)(=O)NCCO)c2)s1`, the Potency in assay [1] was 2.43 µM (active); in assay [2], 1.37 µM (active); in assay [3], 0.685 µM (active); in assay [4], 0.544 µM (active).

For the molecule `CC(C)C[C@H](NC(=O)c1cc2ccccc2s1)C(=O)N1CCN(C(=O)[C@H](CO)NS(=O)(=O)c2ccc(Cl)cc2Cl)CC1`, the Potency result in assay [1], in assay [2], in assay [3] and in assay [4] was “inactive” throughout.

Turning to `COc1ccc(C2OCC3(O)C(c4ccc(OC)c(OC)c4)OCC23)cc1OC` (stereo not given), the Potency entry in assay [1], in assay [2], in assay [3] and in assay [4] was “inactive” each time.

`N#CC(=Cc1ccc(O)c(O)c1)C(=O)NCc1ccccc1`: the Potency result in assay [1], in assay [2], in assay [3] and in assay [4] was “inactive” throughout.

Consider `COc1cc(C2C(c3ccccc3)C(c3cc(OC)cc(=O)o3)C2c2ccccc2)oc(=O)c1` (stereo not given), for which the Potency result in assay [1], in assay [2], in assay [3] and in assay [4] was “inactive” throughout.

Turning to `Cc1csc(-c2nnc(Nc3ccc(Oc4ncccc4-c4ccnc(N)n4)cc3)c3ccccc23)c1`, the Potency entry in assay [1] and in assay [4] was “inactive” in each case. For the same molecule, the results for the Potency in assay [2] and in assay [3] were 6.85 µM (active) and 19.3 µM (active), respectively.

As to `COc1cc(C(=O)O)ccc1O`, the Potency result in assay [1], in assay [2], in assay [3] and in assay [4] was “inactive” in each case.

Take `CCN1C[C@@]2(COC)CCC(OC)[C@]34C5C[C@]6(O)[C@@H](OC)C[C@](OC(C)=O)(C([C@H](OC)C23)[C@H]14)C5[C@H]6OC(=O)c1ccc(OC)cc1` (stereo not given in full): the Potency result in assay [1], in assay [2], in assay [3] and in assay [4] was “inactive” throughout.

With `COC1[C@@H](OC)C[C@H](C)[C@@H](OC)C2=CC(=O)C=C(NC(=O)/C(C)=C/C=C\[C@H](OC)[C@@H](OC(N)=O)/C(C)=C/[C@@H]1C)C2=O` (stereo not given in full), the activity change, negative = inhibition in assay [1] is 1.65% [at 5.82 µM]; in assay [4], 12.1% [at 5.82 µM]. Also, the activity change, negative = reduced viability in assay [2] was 7.34% [at 5.82 µM]. In addition, in assay [3], the activity change, negative = lower viability was 15.6% [at 5.82 µM].

Turning to `Cc1cc(=O)oc2cc3c(cc12)OCO3`, the Potency result in assay [1], in assay [2], in assay [3] and in assay [4] was “inactive” in each case.

`CCCC(=O)OCC`: the Potency result in assay [1], in assay [2], in assay [3] and in assay [4] was “inactive” each time.

For the molecule `CCOC(=O)c1cccc(C(=O)OCC)n1`, the Potency entry in assay [1], in assay [2], in assay [3] and in assay [4] was “inactive” each time.

With `COc1ccc(-c2coc3cc(O)ccc3c2=O)cc1OC`, the Potency entry in assay [1], in assay [2], in assay [3] and in assay [4] was “inactive” throughout.

On to `COc1cc2cc(Oc3ccc4ccc(=O)oc4c3)c(=O)oc2cc1O[C@@H]1O[C@H](CO)[C@@H](O)[C@H](O)[C@H]1O`, for which the Potency result in assay [1], in assay [2], in assay [3] and in assay [4] was “inactive” each time.

Regarding `COc1ccc(CC(C)N)cc1` (stereo not given), the Potency result in assay [1], in assay [2], in assay [3] and in assay [4] was “inactive” each time.

With `CCCCCCOC(=O)c1ccccc1`, the Potency entry in assay [1], in assay [2], in assay [3] and in assay [4] was “inactive” each time.

Consider `CC1(C)CCC[C@@]2(C)[C@@H]1CC[C@@]1(C)OC(=O)C[C@H]21`, for which the Potency result in assay [1], in assay [2], in assay [3] and in assay [4] was “inactive” in each case.

In the case of `Cc1c[nH]c(C=C2C(=O)Nc3ccccc32)c1CCC(=O)O`, the Potency entry in assay [1], in assay [2], in assay [3] and in assay [4] was “inactive” throughout.

For the molecule `O=CN1CCCCC1`, the Potency result in assay [1], in assay [2], in assay [3] and in assay [4] was “inactive” throughout.

Take `CCCCCCCCCOC(C)=O`: the Potency result in assay [1], in assay [2], in assay [3] and in assay [4] was “inactive” in each case.

Consider `O=c1c(O)c(-c2ccc(O[C@@H]3O[C@H](CO)[C@@H](O)[C@H](O)[C@H]3O)c(O)c2)oc2cc(O)cc(O)c12`, for which the Potency result in assay [1], in assay [2], in assay [3] and in assay [4] was “inactive” in each case.

Turning to `CC(C)N1[N]C(=C2C=c3cc(O)ccc3=N2)c2c(N)ncnc21`, the Potency was 2.73 µM (active) in assay [1], 0.685 µM (active) in assay [2], 1.09 µM (active) in assay [3] and 0.611 µM (active) in assay [4].

On to `NC1C(O)OC(CO)[C@@H](O)[C@@H]1O[C@H]1O[C@@H](C(=O)O)C(O)C(O)C1O` (stereo not given in full), for which the Potency entry in assay [1], in assay [2], in assay [3] and in assay [4] was “inactive” in each case.

Turning to `CCC1CCC(=O)O1` (stereo not given), the Potency result in assay [1], in assay [2], in assay [3] and in assay [4] was “inactive” in each case.

In the case of `Cc1cnccn1`, the Potency result in assay [1], in assay [2], in assay [3] and in assay [4] was “inactive” in each case.

Regarding `Nc1[nH]c(=O)nc2c1ncn2C1OC(CO)C(O)C1O` (stereo not given), the Potency result in assay [1], in assay [2], in assay [3] and in assay [4] was “inactive” each time.

The values above are taken from PubChem BioAssay (NCATS).
